Bioassay records as filed in PubChem BioAssay.
Rows were chosen to be rich in hits. Some 2.4% of all compounds tested hit in one or more screens of this group.
PP5 primary: blocks human protein phosphatase 5 activity; inhibition, % at 6.7 µM; hit rate 0.18% among 320,000; purified PP5c, OMFP substrate fluorescence;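 active means inhibition above the campaign's mean inhibition across all tested compounds plus 3 SD, cut at about 9.5% in these data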
Rpn11 inh: inhibitors of human proteasome Rpn11 | O00487 | human 26S proteasome, Ub4-pepOG fluorescence polarization; 20S core pre-blocked with epoxomicin | inhibition, % at 20 µM | hit rate 0.59% among 360,000;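 active means inhibition at 20 µM, scaled to each plate's controls, above about 33%, limit read from the data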
PP1 counter: counter-screen for PP5 inhibitors: inhibitors of human PP1-alpha. AID 2235. inhibition, % at 6.7 µM. purified PP1alpha, OMFP fluorescence. hit rate 0.9% among 320,000;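 active means inhibition above the mean inhibition of all tested compounds plus 3 SD, computed separately for each screening campaign, cut at about 15% in these data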
NadD inh: inhibitors of Staphylococcus aureus NadD | hit rate 0.78% among 360,000 | purified NadD enzyme, colorimetric absorbance read-out | inhibition, % at 20 µM; in the data active means inhibition above about 26%
PREPL inh: inhibitors of human prolyl oligopeptidase-like enzyme PREPL; inhibition, % at 5.96 µM; Q4J6C6; hit rate 0.68% among 320,000; recombinant PREPL, fluorescence polarization activity-based probe; in the data active means inhibition above about 43%
NadD conf: NadD (S. aureus) inhibition, single concentration confirmation. purified S. aureus NadD, colorimetric enzyme assay. hit rate 13% among 2,000. AID 624309. shares compounds with NadD inh. inhibition, % at 20 µM; in the data active means inhibition mostly above about 42%, no sharp cut-off; inactive means mostly below about 42%
Each line names hits and unclear results; the compound was inactive in the other large screens (follow-up assays come after a bar, where shown).

C/C(=N\Nc1nnc(-c2ccccc2)c(-c2ccccc2)n1)c1cccc([N+](=O)[O-])c1	NadD inh 33 | NadD conf inactive
O=C(CN1C(=O)/C(=C/c2cccc(Br)c2)SC1=S)Nc1cccnc1	none
CC(Sc1ccc2ccccc2n1)C(=O)O (centres undefined)	none (no result: PP5 primary, PP1 counter, PREPL inh)
COc1ccccc1NS(=O)(=O)c1cc(NC(=O)Nc2cccc(C)c2)ccc1N1CCCCC1	NadD inh 30.5 | NadD conf inactive
COc1ccc(CCNC(=O)Cc2c(Cl)cccc2Cl)cc1	none
Oc1ccc(C[C@H]2CNC(=S)N2CC2CCCN2C[C@H](Cc2ccc(O)cc2)N2C[C@H](Cc3ccccc3)N(CC3CCCCCC3)C2=S)cc1 (some centres undefined)	NadD inh 45 (no result: PP5 primary, PP1 counter, PREPL inh) | NadD conf inactive
Cc1ccc(-c2csc(NC(=O)CSc3nnc4c(n3)[nH]c3ccccc34)n2)cc1	PP1 counter 17, NadD inh 58 | NadD conf inactive
O=C1C(Cc2ccccc2)Nc2ncnc(N3CCN(c4ccccc4)CC3)c2N1Cc1ccc(Cl)cc1 (centres undefined)	NadD inh 41 | NadD conf inactive
CC1C(=O)N2CCCc3cc(NC(=O)C(=O)NCc4ccccn4)cc1c32 (centres undefined)	none
O=C1CC(=O)Nc2cc(S(=O)(=O)Nc3ccc(Cl)c(C(F)(F)F)c3)ccc2N1	none
NC(=S)NN=C1c2cc(Cl)ccc2-c2c1cc(Cl)cc2[N+](=O)[O-]	NadD inh 35.2 (no result: PP5 primary, PP1 counter, PREPL inh) | NadD conf inactive
CCOc1ccc(CCN2C(=O)C(=O)N([C@@H](CC(C)C)CN3CCC[C@H]3CN3C(=O)C(=O)NC[C@@H]3Cc3ccccc3)C[C@@H]2Cc2ccc(O)cc2)cc1	NadD inh 35 (no result: PP5 primary, Rpn11 inh, PP1 counter, PREPL inh) | NadD conf inactive
CCOc1ccc(CCN2C(=S)N([C@@H](Cc3ccccc3)CN3CCC[C@@H]3CN3C(=S)NC[C@@H]3Cc3ccc(O)cc3)C[C@@H]2CC(C)C)cc1	NadD inh 31.3 (no result: PP5 primary, PP1 counter, PREPL inh) | NadD conf inactive
O=S(=O)(c1ccc2c(c1)C(=NO)c1cc(S(=O)(=O)N3CCCCC3)ccc1-2)N1CCCCC1	NadD inh 33.9 | NadD conf inactive
COc1cccc(/C=N/NC(=O)c2nnn(-c3nonc3N)c2CN(C)C2CCCCC2)c1	none (no result: PP5 primary, PP1 counter, PREPL inh)
